Experimental findings from the supplement of paper PMC9262897, “Low-cost anti-mycobacterial drug discovery using engineered E. coli” (Nature Communications, 2022) are described below.

Structures can show the parent of a compound that is named as a salt. ± gives the standard deviation of the averaged measurements.

One assay relates to E. coli TESEC Mtb DapB. The assay is described as follows: growth (OD600 after 10 h); higher = more growth (less inhibition). The settings on record: arabinose induction (level): High; compound 0.1 mM; raw OD600 reference: median of DMSO wells […], cell-free background 0.041. The procedure:
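TESEC E. coli strains in which the native enzyme is deleted and replaced by arabinose-inducible Mtb Asd, DapB, CysH or TrpD, each grown in its selective medium. Strains were screened against the Prestwick library at 0.1 mM and 1% DMSO in 384-well format at low and high arabinose induction. Growth is read as OD600 after 10 h in triplicate.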
With `CCCNCC(O)COc1ccccc1C(=O)CCc1ccccc1` (stereo not given) [Propafenone hydrochloride], the growth was determined as 0.173 ± 0.01.
Compound `CNC1(C)C2CCC(C2)C1(C)C` (stereo not given) [Mecamylamine hydrochloride] showed a growth of 0.187 ± 0.018.
Still for that read-out and setting: next, `COc1cc2ncnc(Nc3ccc(F)c(Cl)c3)c2cc1OCCCN1CCOCC1` [Gefitinib]: 0.207 ± 0.012.
As for `O=C(O)c1ccccc1Nc1cccc(C(F)(F)F)c1` [Flufenamic acid], the growth worked out at 0.117 ± 0.0058.
On the same count and under the same terms, next, `CCC(=O)O[C@]1(C(=O)SCF)[C@H](C)C[C@H]2[C@@H]3C[C@H](F)C4=CC(=O)C=C[C@]4(C)[C@@]3(F)[C@@H](O)C[C@@]21C` [Fluticasone propionate]: 0.199 ± 0.015; `C#C[C@]1(O)CC[C@H]2[C@@H]3CCC4=Cc5oncc5C[C@]4(C)[C@H]3CC[C@@]21C` [Danazol]: 0.169 ± 0.0079.
The compound `Cn1c([N+](=O)[O-])cnc1COC(N)=O` [Ronidazole] showed a growth of 0.187 ± 0.0036.
On the same count and under the same terms, next, `CC(C(=O)O)c1ccc(N2Cc3ccccc3C2=O)cc1` (stereo not given) [Indoprofen]: 0.206 ± 0.016; `CC(=O)Oc1cc(C(C)C)c(OCCN(C)C)cc1C` [Moxisylyte hydrochoride]: 0.171 ± 0.0028; `COc1ccccc1N1CCN(CCCCNC(=O)c2ccc3ccccc3c2)CC1`: 0.188 ± 0.017.
Compound `CCCCC1(COC(=O)CCC(=O)O)C(=O)N(c2ccccc2)N(c2ccccc2)C1=O` [Suxibuzone] returned a growth of 0.1763 ± 0.0008.
On the same count and under the same terms, with `Cc1c(N(C)C)c(=O)n(-c2ccccc2)n1C` [Amidopyrine] the figure was 0.21 ± 0.017; with `O=C1CN(/N=C/c2ccc([N+](=O)[O-])o2)C(=O)N1` [Nitrofurantoin], 0.172 ± 0.009; with `c1ccc2[nH]c(-c3cscn3)nc2c1` [Tiabendazole], 0.186 ± 0.003.
Same read-out and setting: next, `CCCOc1cc(N)ccc1C(=O)OCCN(CC)CC` [Propoxycaine hydrochloride]: 0.225 ± 0.0078.
Still for that read-out and setting: with `c1ccc(CC2=NCCN2)cc1` [Tolazoline hydrochloride] the figure was 0.191 ± 0.017; with `CC(N/C(=N\C#N)Nc1ccncc1)C(C)(C)C` (stereo not given) [Pinacidil], 0.19 ± 0.012; with `CS(=O)(=O)c1ccc(C2=C(c3ccccc3)C(=O)OC2)cc1` [Rofecoxib], 0.205 ± 0.0062.
Consider `O=C(N/N=C/c1ccc([N+](=O)[O-])o1)c1ccc(O)cc1` [Nifuroxazide], for which the growth was found to be 0.0553 ± 0.0015.
Same read-out and setting: next, `CC(CN(C)C)C(C)(O)Cc1ccc(Cl)cc1` (stereo not given) [Clobutinol hydrochloride]: 0.187 ± 0.0091.

The assay is the same for the next values; noted with them: arabinose induction (level): Low; compound 0.1 mM; raw OD600 reference: median of DMSO wells 0.227, cell-free background 0.041.
`CCCNCC(O)COc1ccccc1C(=O)CCc1ccccc1` (stereo not given) [Propafenone hydrochloride] yielded a growth of 0.185 ± 0.015.
Still for that read-out and setting: with `CNC1(C)C2CCC(C2)C1(C)C` (stereo not given) [Mecamylamine hydrochloride] the figure was 0.238 ± 0.012; with `COc1cc2ncnc(Nc3ccc(F)c(Cl)c3)c2cc1OCCCN1CCOCC1` [Gefitinib], 0.246 ± 0.0095.
`O=C(O)c1ccccc1Nc1cccc(C(F)(F)F)c1` [Flufenamic acid] returned a growth of 0.181 ± 0.046.
Same read-out and setting: with `CCC(=O)O[C@]1(C(=O)SCF)[C@H](C)C[C@H]2[C@@H]3C[C@H](F)C4=CC(=O)C=C[C@]4(C)[C@@]3(F)[C@@H](O)C[C@@]21C` [Fluticasone propionate] the figure was 0.239 ± 0.04.
In turn, `C#C[C@]1(O)CC[C@H]2[C@@H]3CCC4=Cc5oncc5C[C@]4(C)[C@H]3CC[C@@]21C` [Danazol] displayed a growth of 0.176 ± 0.0079.
On to `Cn1c([N+](=O)[O-])cnc1COC(N)=O` [Ronidazole], for which the growth was 0.253 ± 0.031.
Still for that read-out and setting: next, `CC(C(=O)O)c1ccc(N2Cc3ccccc3C2=O)cc1` (stereo not given) [Indoprofen]: 0.186 ± 0.0097; `CC(=O)Oc1cc(C(C)C)c(OCCN(C)C)cc1C` [Moxisylyte hydrochoride]: 0.247 ± 0.053; `COc1ccccc1N1CCN(CCCCNC(=O)c2ccc3ccccc3c2)CC1`: 0.2 ± 0.012.
The same measure, in the same setting: with `CCCCC1(COC(=O)CCC(=O)O)C(=O)N(c2ccccc2)N(c2ccccc2)C1=O` [Suxibuzone] the figure was 0.204 ± 0.009.
The same measure, in the same setting: next, `Cc1c(N(C)C)c(=O)n(-c2ccccc2)n1C` [Amidopyrine]: 0.254 ± 0.056; `O=C1CN(/N=C/c2ccc([N+](=O)[O-])o2)C(=O)N1` [Nitrofurantoin]: 0.218 ± 0.034.
`c1ccc2[nH]c(-c3cscn3)nc2c1` [Tiabendazole] came in with a growth of 0.192 ± 0.023.
`CCCOc1cc(N)ccc1C(=O)OCCN(CC)CC` [Propoxycaine hydrochloride] came in with a growth of 0.22 ± 0.017.
On to `c1ccc(CC2=NCCN2)cc1` [Tolazoline hydrochloride], for which the growth came to 0.256 ± 0.052.
In turn, `CC(N/C(=N\C#N)Nc1ccncc1)C(C)(C)C` (stereo not given) [Pinacidil] showed a growth of 0.232 ± 0.022.
The same measure, in the same setting: next, `CS(=O)(=O)c1ccc(C2=C(c3ccccc3)C(=O)OC2)cc1` [Rofecoxib]: 0.213 ± 0.009; `O=C(N/N=C/c1ccc([N+](=O)[O-])o1)c1ccc(O)cc1` [Nifuroxazide]: 0.0557 ± 0.0021.
Still for that read-out and setting: next, `CC(CN(C)C)C(C)(O)Cc1ccc(Cl)cc1` (stereo not given) [Clobutinol hydrochloride]: 0.222 ± 0.026.
